Data from PubChem BioAssay (Tox21).
Records with an inconclusive call do not appear. The source made the active and inactive calls. Unless noted, the call rests on the fitted dose curve; in most records, active means well fitted curve in the direction sought with a large enough effect in the repeat runs; inconclusive means weak or mixed curves; inactive means no such curve, though single readings can be large; an effect the other way counts as inactive or inconclusive.

Columns and labels:
[1] = target: Aryl hydrocarbon receptor (Homo sapiens) (UniProt P35869); assay: qHTS assay to identify small molecule that activate the aryl hydrocarbon receptor (AhR) signaling pathway (AID 743085);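 further: HG2L7.5c1 human HepG2 liver cells with stably integrated DRE-driven firefly reporter; series mostly up to about 70 µM; nearly all actives have a fitted effect of over 15% in size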
Aryl hydrocarbon receptor (Homo sapiens), sequence (P35869 whole entry, looked up): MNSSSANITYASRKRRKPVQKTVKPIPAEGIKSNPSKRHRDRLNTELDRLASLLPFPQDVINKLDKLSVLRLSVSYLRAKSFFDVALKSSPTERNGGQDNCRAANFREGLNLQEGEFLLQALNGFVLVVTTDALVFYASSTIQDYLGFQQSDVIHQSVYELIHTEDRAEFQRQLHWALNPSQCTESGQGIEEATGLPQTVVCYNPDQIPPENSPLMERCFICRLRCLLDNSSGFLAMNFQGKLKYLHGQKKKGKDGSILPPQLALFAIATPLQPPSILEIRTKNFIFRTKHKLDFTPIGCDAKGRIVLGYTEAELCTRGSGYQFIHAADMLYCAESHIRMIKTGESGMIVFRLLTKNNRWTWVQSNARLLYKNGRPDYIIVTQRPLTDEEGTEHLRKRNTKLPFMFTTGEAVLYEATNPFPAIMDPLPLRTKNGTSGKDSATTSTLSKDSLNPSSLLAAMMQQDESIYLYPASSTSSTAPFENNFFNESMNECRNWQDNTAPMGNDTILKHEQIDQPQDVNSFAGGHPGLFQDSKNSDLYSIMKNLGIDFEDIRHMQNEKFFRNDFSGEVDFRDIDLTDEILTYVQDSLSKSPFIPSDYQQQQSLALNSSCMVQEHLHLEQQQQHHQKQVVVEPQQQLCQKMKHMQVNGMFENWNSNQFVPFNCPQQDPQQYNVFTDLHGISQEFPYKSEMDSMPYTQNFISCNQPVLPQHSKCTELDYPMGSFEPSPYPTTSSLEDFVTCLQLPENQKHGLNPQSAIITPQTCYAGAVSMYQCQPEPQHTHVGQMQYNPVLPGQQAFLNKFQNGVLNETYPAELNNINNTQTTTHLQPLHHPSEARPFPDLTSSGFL
Procedure, shortened: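 AhR agonist activity is inferred from enhanced light output of a DRE-controlled firefly luciferase reporter in HepG2 cells, measured with ONE-Glo following 24 h treatment at 37C.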

[2] = qHTS assay to identify small molecule that activate the aryl hydrocarbon receptor (AhR) signaling pathway - cell viability counter screen (AID 743086);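 further: HepG2 liver cells carrying the AhR DRE luciferase reporter; series mostly up to about 70 µM; nearly all actives have a fitted effect of over 45% in size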
Procedure, shortened: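 HepG2-AhR-luc (HG2L7.5c1) cells, 4000/well, were preincubated 5 h at 37C, exposed to compound in qHTS format for 24 hr at 37C, then given CellTiter-Fluor for 30 min; viability was read as fluorescence in the reporter wells.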

[3] = target: Peroxisome proliferator-activated receptor gamma (Homo sapiens) (UniProt P37231); assay: qHTS assay to identify small molecule antagonists of the peroxisome proliferator-activated receptor gamma (PPARg) signaling pathway (AID 743191; calls by dose curve; further: series mostly up to about 63 µM; nearly all actives have a fitted effect of over 30% in size)
Peroxisome proliferator-activated receptor gamma (Homo sapiens), sequence (P37231 whole entry, looked up): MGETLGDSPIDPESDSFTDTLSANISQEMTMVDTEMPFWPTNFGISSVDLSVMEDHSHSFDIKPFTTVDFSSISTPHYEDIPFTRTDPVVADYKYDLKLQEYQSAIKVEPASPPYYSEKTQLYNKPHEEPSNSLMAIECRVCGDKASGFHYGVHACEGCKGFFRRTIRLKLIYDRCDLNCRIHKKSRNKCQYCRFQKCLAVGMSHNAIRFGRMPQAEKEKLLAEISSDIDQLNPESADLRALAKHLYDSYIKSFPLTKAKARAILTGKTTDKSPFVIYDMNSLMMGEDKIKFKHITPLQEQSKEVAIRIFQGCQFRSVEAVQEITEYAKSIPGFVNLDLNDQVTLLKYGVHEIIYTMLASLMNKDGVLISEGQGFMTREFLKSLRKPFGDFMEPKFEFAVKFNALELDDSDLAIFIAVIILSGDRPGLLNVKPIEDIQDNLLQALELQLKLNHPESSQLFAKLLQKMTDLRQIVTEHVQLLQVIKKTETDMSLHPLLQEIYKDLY
Procedure, shortened: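 GeneBLAzer PPARg UAS-bla HEK293H cells carrying a UAS-driven beta-lactamase reporter were plated at 3000 cells/well, preincubated 5 h at 37C, then given compound for 17 h at 37C; LiveBLAzer B/G FRET substrate was read after 1 h at room temperature.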

[4] = qHTS assay to identify small molecule antagonists of the peroxisome proliferator-activated receptor gamma (PPARg) signaling pathway - cell viability counter screen (AID 743194); further: nearly all actives have a fitted effect of over 55% in size
Procedure, shortened: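 PPARg-UAS-bla HEK293H cells were plated, rested 5 h at 37 C, then treated with compounds plus rosiglitazone (50 nM final) for 17 h at 37 C; viability was then read by CellTiter-Glo luminescence after 30 min at room temperature.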

[5] = qHTS assay for small molecule agonists of the antioxidant response element (ARE) signaling pathway (AID 743202; active means well fitted activation curve with a large enough effect in the signal ratio in the repeat runs, not every such curve was filed as active; the % refers to the signal ratio)
Procedure, shortened: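 Compounds delivered in DMSO to ARE-bla HepG2 cells (2,000 cells/well, pre-incubated 5 h) and left 16 h at 37 C. LiveBLAzer B/G FRET substrate then added for 2 h at RT before fluorescence reading.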

[6] = qHTS assay for small molecule agonists of the antioxidant response element (ARE) signaling pathway - cell viability counter screen (AID 743203; calls by dose curve; further: nearly all actives have a fitted effect of over 55% in size)
Procedure, shortened: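 CellSensor ARE-bla HepG2 cells, 2,000 per well, rested 5 hrs at 37C/5% CO2, then exposed to compound in DMSO for 16 hrs; viability read as CellTiter-Glo luminescence after 30 min at room temperature, in the reporter wells.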

[7] = qHTS assay for small molecule activators of the heat shock response signaling pathway - cell viability counter screen (AID 743209); further: nearly all actives have a fitted effect of over 50% in size
Procedure, shortened: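 CellSensor HSE-bla HeLa cells, plated overnight at 37 C/5% CO2, were exposed to compounds in DMSO for 5 h at 37 C. Viability was then read in the same wells by CellTiter-Glo luminescence after 30 min at room temperature.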

[8] = qHTS assay for small molecule activators of the heat shock response signaling pathway (AID 743210; active means well fitted activation curve with a large enough effect in the signal ratio in the repeat runs, with a control signal flat, not every such curve was filed as active; the % refers to the signal ratio;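 further: HeLa cells with beta-lactamase reporter driven by heat shock elements; series mostly up to about 63 µM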)
Procedure, shortened: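 Reporter gene assay: HeLa cells stably bearing an HSE-bla construct, compound treatment 5 h at 37 C, LiveBLAzer substrate 2.5 h at RT, fluorescence intensity.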

[9] = qHTS assay to identify small molecule agonists of the peroxisome proliferator-activated receptor delta (PPARd) signaling pathway - cell viability counter screen (AID 743211); further: nearly all actives have a fitted effect of over 55% in size
Procedure, shortened: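 qHTS cell viability: PPARd-bla HEK293H; 17 h cpd, 37C; CellTiter-Glo, luminescence at 30 min RT.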

[10] = qHTS assay to identify small molecule antagonists of the peroxisome proliferator-activated receptor delta (PPARd) signaling pathway - cell viability counter screen (AID 743213); further: nearly all actives have a fitted effect of over 50% in size
Procedure, shortened: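 HEK293H PPARd UAS-bla cells, 5 h pre-incubation, compound + L165041 300 nM final, 17 h 37 C; B/G FRET substrate 2 h RT; then CellTiter-Glo 30 min RT, luminescence.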

[11] = qHTS assay to identify small molecule agonists of the farnesoid-X-receptor (FXR) signaling pathway - cell viability counter screen (AID 743218); further: nearly all actives have a fitted effect of over 45% in size
Procedure, shortened: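 FXR-UAS-bla HEK 293T cells, plated 5 h at 37 C, were exposed to compounds for 16 h at 37 C. CellTiter-Glo was then added to the same wells as the bla readout; luminescence read after 30 min at room temperature.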

[12] = qHTS assay to identify small molecule antagonists of the farnesoid-X-receptor (FXR) signaling pathway - cell viability counter screen (AID 743221; active means well fitted cell-killing curve with a large enough effect in the repeat runs, not every such curve was filed as active; further: nearly all actives have a fitted effect of over 50% in size)
Procedure, shortened: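 After a 5 h settling period, FXR-bla HEK 293T cells receive compound and chenodeoxycholic acid (50 uM final) and incubate 16 h at 37 C; CellTiter-Glo luminescence, read after 30 min at room temperature, reports cell viability.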

[13] = qHTS assay to identify small molecule agonists of the vitamin D receptor (VDR) signaling pathway - cell viability counter screen (AID 743224); further: series mostly up to about 63 µM; nearly all actives have a fitted effect of over 50% in size
Procedure, shortened: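 VDR-bla cells were preincubated 4 h at 37C/5% CO2, then exposed to compounds for 16 h. After the 2 h room-temperature bla FRET read, CellTiter-Glo was added to the same wells and luminescence read after 30 min.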

[14] = target: Peroxisome proliferator-activated receptor delta (Homo sapiens) (UniProt Q03181); assay: qHTS assay to identify small molecule agonists of the peroxisome proliferator-activated receptor delta (PPARd) signaling pathway (AID 743212; calls by dose curve)
Peroxisome proliferator-activated receptor delta (Homo sapiens), sequence (Q03181 whole entry, looked up): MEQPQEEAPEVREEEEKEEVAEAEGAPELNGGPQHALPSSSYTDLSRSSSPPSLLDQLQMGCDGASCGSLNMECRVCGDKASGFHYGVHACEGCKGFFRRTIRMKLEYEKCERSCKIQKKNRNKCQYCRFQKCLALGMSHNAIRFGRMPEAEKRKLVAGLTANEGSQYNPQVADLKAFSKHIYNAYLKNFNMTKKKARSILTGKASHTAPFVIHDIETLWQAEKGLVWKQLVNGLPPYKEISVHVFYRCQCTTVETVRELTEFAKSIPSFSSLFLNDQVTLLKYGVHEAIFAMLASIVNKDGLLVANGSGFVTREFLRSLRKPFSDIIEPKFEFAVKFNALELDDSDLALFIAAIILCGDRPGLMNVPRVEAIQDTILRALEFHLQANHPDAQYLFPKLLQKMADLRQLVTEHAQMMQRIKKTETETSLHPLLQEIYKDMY
Procedure, shortened: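 A PPARd-bla HEK293H line with beta-lactamase under an Upstream Activator Sequence is treated with compounds at 37 C. Substrate loading for 2 h at room temperature precedes the fluorescence measurement.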

[15] = target: Vitamin D3 receptor (Homo sapiens) (UniProt P11473); assay: qHTS assay to identify small molecule antagonists of the vitamin D receptor (VDR) signaling pathway (AID 743223; active means well fitted inhibition curve with a large enough effect in the signal ratio in the repeat runs, not every such curve was filed as active; the % refers to the signal ratio)
Vitamin D3 receptor (Homo sapiens), sequence (P11473 whole entry, looked up): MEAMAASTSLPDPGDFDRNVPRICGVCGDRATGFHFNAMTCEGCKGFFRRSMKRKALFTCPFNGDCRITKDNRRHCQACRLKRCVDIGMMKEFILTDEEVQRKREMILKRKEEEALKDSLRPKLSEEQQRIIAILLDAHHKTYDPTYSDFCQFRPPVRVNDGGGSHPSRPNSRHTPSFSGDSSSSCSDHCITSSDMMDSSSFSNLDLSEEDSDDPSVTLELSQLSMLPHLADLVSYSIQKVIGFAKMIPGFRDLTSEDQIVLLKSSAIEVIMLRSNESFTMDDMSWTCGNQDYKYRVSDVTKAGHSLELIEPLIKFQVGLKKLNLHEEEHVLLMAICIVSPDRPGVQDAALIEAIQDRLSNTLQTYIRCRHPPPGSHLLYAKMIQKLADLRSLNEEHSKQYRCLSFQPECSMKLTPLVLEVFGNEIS
Procedure, shortened: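 Reporter line VDR-bla; stimulus 1alpha,25-(OH)2 vitamin D3, 3 nM final; compound co-addition, 16 h 37C/5% CO2; LiveBLAzer B/G substrate 2 h RT; fluorescence intensity.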

[16] = target: Vitamin D3 receptor (Homo sapiens) (UniProt P11473); assay: qHTS assay to identify small molecule agonists of the vitamin D receptor (VDR) signaling pathway (AID 743222; calls by dose curve)
Procedure, shortened: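 VDR-bla cells were plated 4 h at 37C/5% CO2, then exposed to compounds in DMSO for 16 h. After LiveBLAzer B/G FRET substrate addition and 2 h at room temperature, beta-lactamase reporter fluorescence was read.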

[17] = target: Peroxisome proliferator-activated receptor delta (Homo sapiens) (UniProt Q03181); assay: qHTS assay to identify small molecule antagonists of the peroxisome proliferator-activated receptor delta (PPARd) signaling pathway (AID 743215; active means well fitted inhibition curve with a large enough effect in the signal ratio in the repeat runs, not every such curve was filed as active; the % refers to the signal ratio;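 further: cells stimulated with agonist L165041 at 300 nM final during compound exposure; series mostly up to about 62 µM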)
Procedure, shortened: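 PPARd UAS-bla HEK293H cells were pre-incubated 5 h at 37 C, then given test compounds in DMSO plus agonist L165041 (300 nM final). After 17 h at 37 C, beta-lactamase FRET substrate was added; fluorescence read after 2 h at room temperature.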

[18] = target: Bile acid receptor (Homo sapiens) (UniProt Q96RI1); assay: qHTS assay to identify small molecule agonists of the farnesoid-X-receptor (FXR) signaling pathway (AID 743220; active means well fitted activation curve with a large enough effect in the signal ratio in the repeat runs, not every such curve was filed as active; the % refers to the signal ratio)
Bile acid receptor (Homo sapiens), sequence (Q96RI1 whole entry, looked up): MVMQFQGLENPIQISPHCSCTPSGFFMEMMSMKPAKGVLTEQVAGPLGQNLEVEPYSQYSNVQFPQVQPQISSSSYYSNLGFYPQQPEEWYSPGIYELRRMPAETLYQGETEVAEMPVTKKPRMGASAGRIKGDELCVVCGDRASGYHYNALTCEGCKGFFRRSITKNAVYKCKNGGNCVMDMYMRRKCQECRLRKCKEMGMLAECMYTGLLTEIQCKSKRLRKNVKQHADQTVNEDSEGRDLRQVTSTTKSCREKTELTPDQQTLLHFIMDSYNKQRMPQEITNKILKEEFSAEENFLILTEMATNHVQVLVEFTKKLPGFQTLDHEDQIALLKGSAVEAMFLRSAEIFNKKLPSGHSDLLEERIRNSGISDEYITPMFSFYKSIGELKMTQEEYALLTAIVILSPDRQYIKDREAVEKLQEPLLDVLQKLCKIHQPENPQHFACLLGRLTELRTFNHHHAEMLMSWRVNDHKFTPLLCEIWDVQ
Procedure, shortened: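 Beta-lactamase reporter under UAS control in GeneBLAzer FXR HEK 293T cells (5000/well) measured with LiveBLAzer FRET substrate after 2 h at room temperature. Compound exposure lasted 16 h at 37C.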

Measured: Potency

CN(C)[C@@H]1C(=O)C(C(=O)NCN2CCCC2)=C(O)[C@@]2(O)C(=O)C3=C(O)c4c(O)cccc4[C@@](C)(O)C3C[C@@H]12 (some centres undefined)
not listed: [14] | [15] | [16] | [17] | [18]
inactive: all other assays above

O=S(=O)(O)c1cccc(S(=O)(=O)O)c1
not listed: [5] | [8] | [10] | [13] | [16] | [17] | [18]
inactive: all other assays above

O=C(O)Cc1csc(-c2ccc(Cl)cc2)n1
not listed: [11] | [16] | [17] | [18]
inactive: all other assays above

Cc1ncc(COP(=O)(O)O)c(C=O)c1O
not listed: [5] | [8] | [17] | [18]
inactive: all other assays above

NC(CCC(=O)O)C(=O)O (centres undefined)
not listed: [8] | [15] | [18]
inactive: all other assays above

CCC(C(=O)NC(=O)NC(C)=O)c1ccccc1 (centres undefined)
not listed: [8] | [13] | [14] | [15] | [16] | [17] | [18]
inactive: all other assays above

CCC1C(=O)OCC1Cc1cncn1C (centres undefined)
not listed: [5] | [10] | [14] | [18]
inactive: all other assays above

Nc1ccn([C@@H]2O[C@H](CO)[C@@H](O)[C@@H]2O)c(=O)n1
not listed: [5]
inactive: all other assays above

C[N+](C)(CCOc1ccccc1)Cc1cccs1
not listed: [3] | [10] | [18]
inactive: all other assays above
